Only some compounds are listed: those with a hit (about 1.2% of all), similar ones and a draw of the others.
Avidin fluor: compound fluoresces at 488/530 nm on avidin beads; compound fluorescence 488/530 nm, flow cytometry; active compounds read high; fluorescence (KMESF) at 10 µM; 220,000 tested, 0.38% active; AID 1775; in the data active = fluorescence above about 47
RGS4-Gao reg: modulates binding of RGS4 to human Galphao | binding response (% of control), % at 10 µM | P09471 | Multiplexed bead flow cytometry; actives lie on both sides | 220,000 tested, 0.33% active; in the data active = binding response below about 49% or above about 150%; inactive = in between;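 also: fluorescent Galphao activated with aluminum fluoride binding bead-coupled RGS4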
RGS8-Gao: regulators of human RGS8-Galphao interaction; P09471; multiplexed bead flow cytometry, RGS8-Galphao binding; actives lie on both sides; response (percent of control binding), % at 10 µM; 220,000 tested, 0.34% active; AID 1423; in the data active = response below about 60% or above about 140%; inactive = in between;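 also: Galphao activated as the GDP aluminium fluoride complex binding bead-coupled RGS8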
RGS7-Gao: modulates binding of RGS7 to human Galphao. Multiplexed bead flow cytometry; actives lie on both sides. binding response (% of control), % at 10 µM. 220,000 tested, 0.35% active; in the data active = binding response below about 49% or above about 150%; inconclusive = no clear call, values can overlap the other calls; inactive = in between;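 also: fluorescent Galphao held in activated GDP-AlF4 state binding bead-coupled RGS7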
GSH fluor: compound fluoresces at 488/530 nm on GSH beads. GSH beads flow cytometry, compound fluorescence 488/530 nm; active compounds read high. fluorescence (KMESF) at 10 µM. 190,000 tested, 0.25% active; in the data active = fluorescence above about 89;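 also: glutathione beads carrying GST-tagged Bcl family fusion proteins plus one bare bead set; values are compound well signal with DMSO vehicle wells as background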
RGS16-Gao: regulators of human RGS16-Galphao interaction. bead-based flow cytometry RGS16-Galphao binding, fluorescence; actives lie on both sides. O15492+P09471. binding response (% of control), % at 10 µM. 220,000 tested, 0.38% active;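 also: Galphao activated by GDP with aluminum fluoride before binding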
Target sequence (O15492 whole entry, looked up): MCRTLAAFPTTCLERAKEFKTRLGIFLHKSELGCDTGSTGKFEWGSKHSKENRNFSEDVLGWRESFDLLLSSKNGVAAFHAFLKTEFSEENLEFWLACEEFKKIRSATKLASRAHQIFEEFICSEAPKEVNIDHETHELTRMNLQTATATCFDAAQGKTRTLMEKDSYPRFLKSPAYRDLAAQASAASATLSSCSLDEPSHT
Target sequence (P09471 whole entry, looked up): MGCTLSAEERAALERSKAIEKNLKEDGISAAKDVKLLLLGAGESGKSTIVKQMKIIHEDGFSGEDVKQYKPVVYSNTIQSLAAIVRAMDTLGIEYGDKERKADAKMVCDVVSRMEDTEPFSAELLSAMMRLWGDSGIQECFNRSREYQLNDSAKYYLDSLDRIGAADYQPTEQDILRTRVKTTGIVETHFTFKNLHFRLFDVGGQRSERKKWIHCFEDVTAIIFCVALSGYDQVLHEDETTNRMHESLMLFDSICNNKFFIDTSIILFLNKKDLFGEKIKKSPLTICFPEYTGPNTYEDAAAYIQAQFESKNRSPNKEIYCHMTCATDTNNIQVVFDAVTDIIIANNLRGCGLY
RGS-Gao: regulators of human RGS4-Galphao interaction. shares compounds with RGS16-Gao. multiplexed bead flow cytometry, RGS–Galpha-o binding. RGS4–Galpha-o binding response, % at 10 µM. 1,600 tested, 99% active;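 also: fluorescently labeled Galpha-o bound to GDP with aluminium fluoride binding biotinylated RGS beads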
Biotin-avidin: biotin-avidin bead binding disruption counter-screen | inhibition, % at 10 µM | shares compounds with RGS16-Gao | AID 1783 | streptavidin beads, fluorescein-biotin binding, flow cytometry | 1,700 tested, under 10 active;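 active = inhibition above 50%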;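 also: median green fluorescence of gated singlet beads compared with DMSO control wells; 0% = DMSO wells and 100% = complete loss of bead fluorescence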
RGS8-Gao single: RGS8-Galphao interaction regulation, single point confirmation | shares compounds with RGS16-Gao | AID 1836 | 1,700 tested, 3% active | binding response (% of control), % at 10 µM | bead-based flow cytometry RGS8-Galphao binding, fluorescence; actives lie on both sides; in the data active = binding response below about 72% or above about 130%; inactive = in between;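 also: Galphao activated as GDP AlF4 complex before binding bead RGS8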
RGS7-Gao confirm: RGS7-Galphao interaction regulation, single point confirmation. shares compounds with RGS16-Gao. bead-based flow cytometry RGS7-Galphao binding; actives lie on both sides. response (percent of control binding), % at 10 µM. 1,700 tested, 7.8% active. AID 1837; in the data active = response below about 75% or above about 130%; inactive = in between;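 also: fluorescent Galphao activated with GDP and aluminum fluoride binding bead-coupled RGS7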
RGS16-Gao conf: confirmation of regulators of human RGS16-Galphao interaction; bead-based flow cytometry, RGS16-Galphao binding; actives lie on both sides; response (% of control binding), % at 10 µM; AID 1838; shares compounds with RGS16-Gao; 1,700 tested, 4% active; in the data active = response below about 74% or above about 130%; inactive = in between;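 also: Galphao activated as the GDP aluminium fluoride complex binding bead-coupled RGS16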
RGS4-Gao single: confirmation of regulators of human RGS4-Galphao interaction | RGS4-Galphao binding, multiplexed bead flow cytometry; actives lie on both sides | shares compounds with RGS16-Gao | 1,700 tested, 4% active | AID 1840 | binding response (% of control), % at 10 µM; in the data active = binding response below about 74% or above about 130%; inactive = in between
RGS19-Gao single: RGS19-Galphao interaction regulation, single point confirmation. shares compounds with RGS16-Gao. bead-based flow cytometry RGS19-Galphao binding; actives lie on both sides. response (percent of control binding), % at 10 µM. 1,700 tested, 5% active. AID 1841; in the data active = response below about 50% or above about 160%; inactive = in between;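 also: 100% = no compound control and 0% = blank background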
* marks the source's active call; other numbers are inactive results; ? = inconclusive; . = no result given; [ ] = dose if it differs, or a comment. Unless noted, no rule for the calls is given here.

SMILES	Avidin fluor	RGS4-Gao reg	RGS8-Gao	RGS7-Gao	GSH fluor	RGS16-Gao	RGS-Gao	Biotin-avidin	RGS8-Gao single	RGS7-Gao confirm	RGS16-Gao conf	RGS4-Gao single	RGS19-Gao single
O=C(CCC(=O)N1CCC2(CC1)OCCO2)Nc1nnc(C(F)(F)F)s1	9	102	102	99	21	100	.	.	.	.	.	.	.
O=P(Oc1ccccc1)(Oc1ccccc1)C(Nc1ccccc1)c1ccccc1 (stereo not given)	2	68	53*	68	9	12	68*	0	100	99	103	100	98
O=c1[nH]c(=O)n(C2CCCCC2)c(O)c1C1NCCc2ccccc21 (stereo not given)	6	106	103	102	261*	100	.	.	.	.	.	.	.
CCCCCn1c(=O)c(C(=O)Nc2nc(CC(=O)OCC)cs2)c(O)c2ccccc21	22	101	103	102	96*	103	.	.	.	.	.	.	.
CCN1CCN(c2cc(N3CCCC3)c(F)cc2[N+](=O)[O-])CC1	12	108	122	112	17	184*[activator]	108*	-2	98	62*	78	79	64
CCOP(=O)(OCC)C(O)c1ccccc1 (stereo not given)	4	108	104	?	.	101	.	.	.	.	.	.	.
C=CCc1cc(C=C2C(=O)N(C)C(=O)N(C)C2=O)cc(OCC)c1OCc1ccccc1	4	96	91	89	17	90	.	.	.	.	.	.	.
Cc1ccc2c(c1)CC1(CN2C)C(=O)NC(=O)N(c2ccc(C)c(C)c2)C1=O (stereo not given)	6	113	118	109	256*	143	.	.	.	.	.	.	.
Cc1nn(Cc2ccccc2)c(C)c1C(=O)O	12	99	102	103	24	106	.	.	.	.	.	.	.
CCOP(=S)(OCC)c1ccc(N(C)C)cc1	13	123	149*[activator]	116	65	329	123*	0	100	100	99	100	89
CCOC(=O)c1c(C)n(Cc2ccc3c(c2)OCO3)c2ccc(O)cc12	7	94	97	92	249*	95	.	.	.	.	.	.	.
O=C(Cn1cc(C(=O)c2ccccc2)c2ccccc21)NCc1ccco1	50*	103	105	108	20	111	.	.	.	.	.	.	.
CCOP(=O)(OCC)C(O)c1cccnc1 (stereo not given)	81*	132	109	?	.	113	.	.	.	.	.	.	.
C=CCOC(=O)C1=C(C)OC(N)=C(C#N)C12C(=O)N(CN1CCOCC1)c1ccccc12 (stereo not given)	17	105	102	100	6	96	.	.	.	.	.	.	.
O=C(Nc1ccccc1OC(=O)N1CCCCC1)N1CCCCC1	12	78	89	75	15	73	.	.	.	.	.	.	.
COC(=O)c1ccccc1OP(=O)(c1cccc([N+](=O)[O-])c1)c1cccc([N+](=O)[O-])c1	5	86	96	?	.	87	.	.	.	.	.	.	.
O=C1NC(=O)C2(Cc3ccccc3N3CCCC32)C(=O)N1 (stereo not given)	8	101	95	100	32	87	.	.	.	.	.	.	.
